From ChEMBL document CHEMBL4513216, “Probing the Open Global Health Chemical Diversity Library for Multistage-Active Starting Points for Next-Generation Antimalarials” (ACS Infect Dis, 2020) come the findings set out here.

Among all 69,000 compounds or so, about 8,600 (12%) showed an effect of 50% or more. Shown is part of a subset that was picked to be rich in strong results.

The test system of the test is Plasmodium berghei. Briefly: Screen against P. berghei liver stage (PbLuc), transformed with Luciferase, at 10uM. It counts as functional, HepG2. Particulars: tested at 10 uM.
Regarding `c1ccc(O[C@H]2CC[C@H]3[C@H]2OCCN3Cc2nccs2)nc1`, the INHIBITION is 6.8%.
For the compound `Cc1cc2nc(C(C)C)cc(NC(C)c3nncn3C)n2n1` (stereo unspecified), the INHIBITION is 47.6%.
With `O=C(CN1CCCC1c1nc(-c2ccccc2)no1)N1CCOCC1` (stereo unspecified) the figure was -21.8%.
On to `COc1ccc(CC(=O)N2CCCCC2Cn2cc(C)cn2)cc1F` (stereo unspecified), for which the INHIBITION is -2.19%.
The figure for `CC(C)c1csc(C(=O)N2CCCC(Cn3cc(CO)nn3)C2)n1` (stereo unspecified) is 40.3%; for `CCc1ccc2nc(NCCOCCO)cc(C)c2c1` it is -46.7%; for `Cc1ccc(CNCC2CNc3cc(C)nn3C2)cn1` (stereo unspecified) it is 33.35%.
On to `CCc1ccccc1CNC(=O)CNC(=O)C(C)(C)C`, for which the INHIBITION is listed as -11.5%.
As to `Cc1cccc(N2CCC3(CCCN(C(=O)Cc4cccnc4)C3)C2)n1` (stereo unspecified), the INHIBITION stood at 17.5%.
With `Cc1ccc(NC2CCN(C(=O)c3n[nH]c4ccccc34)CC2)nn1`, the INHIBITION was 11%.
With `Cc1nn(C)c(C)c1C1CCCN1CC(=O)Nc1cc(C(C)C)no1` (stereo unspecified) the figure was -1.14%.
The figure for `CCc1ccc(NC(=O)CCN2CC(n3nc(C)cc3C)C2)cc1` is 52.6%; for `Cc1ccc(S(=O)(=O)N2CCC(Oc3ccccn3)CC2)c(C)c1` it is 78.2%.
The figure for `O=C(NCC1CCOCC1)[C@H]1C[C@@H]2CCN(c3nncs3)C[C@@H]2O1` is 24.3%.
With `CCc1ncc(C(=O)NCCNc2ccncc2)s1`, the INHIBITION was 23.4%.
The figure for `OC1(CN2CCCCC2)CCN(c2ccc(C(F)(F)F)cn2)C1` (stereo unspecified) is 59.4%; for `CCOc1ccccc1CCn1cc2[nH]cccc-2c1=O` it is 41.5%.
Consider `O=C(NCCN1CCCCC1)c1ccn(-c2ccccc2)n1`, for which the INHIBITION is on record as 19.6%.
The figure for `Cc1ccc(N2CC[C@@H]3O[C@@H](c4ccncn4)C[C@H]3C2)nn1` is 37.8%; for `O=C1CC2(CCCNC2)C(=O)N1Cc1cccc(F)c1` (stereo unspecified) it is 0.112%; for `CCc1nc(CSCc2csc(CS(C)(=O)=O)n2)cs1` it is -29.2%.
In the case of `CCCc1cc(C(=O)NCCN2CCCS2(=O)=O)[nH]n1`, the INHIBITION was found to be -40.96%.
With `Cc1nsc(C(=O)NCCc2ccc(Cl)cc2)n1` the figure was 20.9%.
The figure for `COc1ccccc1OC1(C(=O)O)CCN(c2ncccc2F)CC1` is 30.8%; for `CCOc1ccccc1C(=O)Nc1cccc(C[S+](C)[O-])c1C` (stereo unspecified) it is 16.645%.
The figure for `CCCS(=O)(=O)N1C[C@H]2CC[C@@H](C1)N(Cc1cscn1)C2=O` is 53.3%; for `CCN(CC)C(=O)CSc1ncc[nH]1` it is 44.2%; for `NC(=O)C1CCN(c2ncc(-c3cnccn3)c([C@H]3CCCO3)n2)CC1` it is -0.902%.
Take `CCCN(CCC)c1ncc(S(=O)(=O)c2ccc(C)cc2)c(N)n1`: the INHIBITION worked out at 20.4%.
With `CNc1nc2c(s1)C(c1c(Cl)cccc1Cl)CC(=O)N2` (stereo unspecified) the figure was 15%; with `Cc1ccc(N2CCc3sc(C(=O)N4CCOCC4)cc32)nn1`, -34%.
Regarding `Cc1cc(CN2CCN(CC(O)c3ccc(Cl)cc3)CC2)no1` (stereo unspecified), the INHIBITION is listed as 9.14%.
Regarding `c1ccc2sc(N3CCCC(Cn4cncn4)C3)nc2c1` (stereo unspecified), the INHIBITION was 54.5%.
With `Cc1noc(C)c1CC(=O)N1CCCN(Cc2cscn2)CC1`, the INHIBITION amounted to 57.4%.
With `CCCn1nc2c(cc1=O)CN(CCN1CCCC1=O)CC2` the figure was -7.35%; with `NC(=O)NCC(=O)N1C[C@@H]2CC[C@H]1CN(Cc1cscn1)C2`, 7.3%.
With `Cc1oncc1C(=O)N1CC[C@H]2[C@H]1CCN2S(C)(=O)=O` the figure was 62.9%.
As for `CCc1ncc2c(n1)CN(c1cc(NC3CC3)nc(N)n1)C2`, the INHIBITION is reported as -49.6%.
With `N#Cc1cccc(CN2CCO[C@@H]3CNC[C@@H]32)c1` the figure was 16.9%; with `Cc1cc2c(cc1Cl)C=CC1(CCN(CC(=O)N3CCOCC3)CC1)O2`, 15.1%; with `CSc1ccc(C(=O)C2CCCN(C(=O)CCn3cncn3)C2)cc1` (stereo unspecified), 22.2%.
`Cc1cccc(CN2CCO[C@H]3[C@H](Oc4ccccn4)CC[C@@H]32)n1`: the INHIBITION is reported as -49.6%.
With `Cc1ccc(F)c(C(=O)N2CCC(Nc3ccc(C)nn3)CC2)c1` the figure was -15.5%; with `CCSc1cc(C(=O)NCc2ccccc2O)ccn1`, 34.7%; with `CN(C)C(=O)C1CCC2(CCN(C(=O)Nc3ccc(F)cc3)CC2)O1` (stereo unspecified), 31.2%.
The figure for `CN(C)C(=O)CN1CCCC1c1nc(N)ncc1-c1ccc(F)cc1` (stereo unspecified) is 34%.
Turning to `COCCC(=O)N(C)Cc1nc(C(F)(F)F)cs1`, the INHIBITION is recorded as -26.8%.
With `COc1ccc(S(=O)(=O)NCCCc2nnc3nc(C)cc(C)n23)cc1` the figure was 74.6%.
Consider `CSc1nsc(NC(=O)N2CCc3ccccc3C2)n1`, for which the INHIBITION came out at 16.5%.
The figure for `CCSc1ccc(C(=O)N2CCC3(CC2)[C@H](O)C[C@@H]3O)s1` is 16.7%; for `CCOC(=O)C1(Cc2ccccc2)CCCN(Cc2nccn2CC)C1` (stereo unspecified) it is 35.4%; for `Cc1cc(C)cc(OCC(=O)N2CCCC2)c1` it is -55.3%.
With `CC(C)N1CCCC(CNC(=O)c2ccnc(-n3ccnc3)c2)C1` (stereo unspecified), the INHIBITION is given as -33%.
For `CCN(Cc1ccncc1)C1CCCN(C/C=C/c2ccc(F)cc2)C1` (stereo unspecified), the INHIBITION came to 55.9%.
For the compound `NC1CCN(C(=O)c2c(F)cccc2Br)CC1`, the INHIBITION is listed as 28.7%.
The figure for `Cc1oncc1C(=O)N1C[C@H](OCc2ccccn2)[C@H]2OCCC[C@H]21` is 15.4%.
